Data taken from PubChem BioAssay (Tox21).
Records with an inconclusive call do not appear. The source made the active and inactive calls. Calls come from the whole dose curve; as a rule, active = well fitted curve in the direction sought with a large enough effect in the repeat runs; inconclusive = weak or mixed curves; inactive = no such curve, though single readings can be large; an effect the other way counts as inactive or inconclusive.

Experiments:
[1] = Caspase-3/7 induction in CHO-K1 cells by small molecules, qHTS assay (AID 1346980); note: nearly all actives have a fitted effect of over 15% in size; note: potency is the fitted concentration of half-maximal effect
Summary of the method: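 Wild-type cells were seeded at 1,500 per well and settled 5 hr at 37 C, 5% CO2, then exposed to DMSO-dissolved compounds for 17 hr. Caspase-Glo 3/7 reagent was added, and luminescence was read after 30min at room temperature.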

[2] = Caspase-3/7 induction in HepG2 cells by small molecules, qHTS cell viability counter screen (AID 1346981); note: nearly all actives have a fitted effect of over 30% in size; note: potency is the fitted concentration of half-maximal effect
Summary of the method: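 Cell viability is measured as a cytotoxicity counter screen alongside the Caspase-Glo 3/7 readout in identical wells. Wild-type HepG2 cells are treated with test compounds for 16 hr at 37 C before CellTiter-Fluor addition and a 1-hr incubation.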

[3] = target: Nuclear receptor subfamily 1 group I member 2 (Homo sapiens) (UniProt O75469); test: Human pregnane X receptor (PXR) small molecule agonists, qHTS assay (AID 1346982); note: nearly all actives have a fitted effect of over 35% in size; note: potency is the fitted concentration of half-maximal effect
Summary of the method: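 Cells: HepG2 stably carrying PXR-Luc. Medium held 5% charcoal-stripped FBS. Compounds in DMSO added after 5 hr plating, incubated 24 hr, then luminescence quantified with ONE-Glo.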

[4] = target: Cytochrome P450 2D6 (Homo sapiens) (UniProt P10635); test: Cytochrome P450 Family 2 Subfamily D Member 6 (CYP2D6) small molecule antagonists: luciferase reporter qHTS assay (AID 1671196); note: nearly all actives have a fitted effect of over 50% in size; note: potency is the fitted concentration of half-maximal effect
Summary of the method: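 Enzyme and proluciferin substrate were first combined with test chemical for 10 min at room temperature. Adding NADPH regeneration solution started a 1 h reaction, stopped with luciferin detection reagent and read by luminescence 20 min later.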

[5] = target: Cytochrome P450 2C9 (Homo sapiens) (UniProt P11712); test: Cytochrome P450 Family 2 Subfamily C Member 9 (CYP2C9) small molecule antagonists: luciferase reporter qHTS assay (AID 1671198); note: nearly all actives have a fitted effect of over 50% in size; note: potency is the fitted concentration of half-maximal effect
Summary of the method: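 CYP2C9 activity was measured with a P450-Glo proluciferin substrate. Enzyme–substrate mix was held with compound for 10 min at room temperature, then NADPH regeneration solution was added for 1 h at 37C. Luciferin product was read as luminescence.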

[6] = target: Cytochrome P450 1A2 (Homo sapiens) (UniProt P05177); test: Cytochrome P450 Family 1 Subfamily A Member 2 (CYP1A2) small molecule antagonists: luciferase reporter qHTS assay (AID 1671199); note: nearly all actives have a fitted effect of over 50% in size; note: potency is the fitted concentration of half-maximal effect
Summary of the method: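 Compounds were incubated with CYP1A2 and a luminogenic proluciferin substrate for 10 min at room temperature before the reaction was started with NADPH regeneration solution. After 1 h, detection reagent was added and light output, proportional to CYP activity, was recorded.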

[7] = target: Voltage-gated inwardly rectifying potassium channel KCNH2 (Homo sapiens) (UniProt Q12809); test: Human Ether-a-go-go-Related Gene (hERG) channel small molecule antagonists: fluorescence cell-based qHTS assay (AID 1671200); note: series mostly up to about 77 µM; nearly all actives have a fitted effect of over 50% in size
Summary of the method: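 Thallium flux as potassium surrogate: FluxOR II dye loaded 1 h at room temperature into hERG-expressing U2OS cells, then stimulus buffer added after 10 min. Kinetic 480 nm excitation/540 nm emission read, 2 min.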

[8] = target: Cytochrome P450 3A4 (Homo sapiens) (UniProt P08684); test: Cytochrome P450 Family 3 Subfamily A Member 4 (CYP3A4) small molecule antagonists: luciferase reporter qHTS assay (AID 1671201); note: nearly all actives have a fitted effect of over 50% in size; note: potency is the fitted concentration of half-maximal effect
Summary of the method: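 Recombinant human CYP3A4 converts a proluciferin substrate to luciferin over 1 h at room temperature after NADPH regeneration solution is added (compound preincubated 10 min); detection reagent stops reaction, luminescence read 20 min later as relative units.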

[9] = target: Cytochrome P450 2C19 (Homo sapiens) (UniProt P33261); test: Cytochrome P450 Family 2 Subfamily C Member 19 (CYP2C19) small molecule antagonists: luciferase reporter qHTS assay (AID 1671197); note: nearly all actives have a fitted effect of over 65% in size; note: potency is the fitted concentration of half-maximal effect
Summary of the method: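 Inhibition of CYP2C19 was scored from loss of luminescence in a P450-Glo proluciferin substrate assay, NADPH-started and run 1 h at 37C, with ketoconazole as positive control.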

Measured: Potency

Sequence of Voltage-gated inwardly rectifying potassium channel KCNH2 (Homo sapiens) (Q12809 whole entry, looked up): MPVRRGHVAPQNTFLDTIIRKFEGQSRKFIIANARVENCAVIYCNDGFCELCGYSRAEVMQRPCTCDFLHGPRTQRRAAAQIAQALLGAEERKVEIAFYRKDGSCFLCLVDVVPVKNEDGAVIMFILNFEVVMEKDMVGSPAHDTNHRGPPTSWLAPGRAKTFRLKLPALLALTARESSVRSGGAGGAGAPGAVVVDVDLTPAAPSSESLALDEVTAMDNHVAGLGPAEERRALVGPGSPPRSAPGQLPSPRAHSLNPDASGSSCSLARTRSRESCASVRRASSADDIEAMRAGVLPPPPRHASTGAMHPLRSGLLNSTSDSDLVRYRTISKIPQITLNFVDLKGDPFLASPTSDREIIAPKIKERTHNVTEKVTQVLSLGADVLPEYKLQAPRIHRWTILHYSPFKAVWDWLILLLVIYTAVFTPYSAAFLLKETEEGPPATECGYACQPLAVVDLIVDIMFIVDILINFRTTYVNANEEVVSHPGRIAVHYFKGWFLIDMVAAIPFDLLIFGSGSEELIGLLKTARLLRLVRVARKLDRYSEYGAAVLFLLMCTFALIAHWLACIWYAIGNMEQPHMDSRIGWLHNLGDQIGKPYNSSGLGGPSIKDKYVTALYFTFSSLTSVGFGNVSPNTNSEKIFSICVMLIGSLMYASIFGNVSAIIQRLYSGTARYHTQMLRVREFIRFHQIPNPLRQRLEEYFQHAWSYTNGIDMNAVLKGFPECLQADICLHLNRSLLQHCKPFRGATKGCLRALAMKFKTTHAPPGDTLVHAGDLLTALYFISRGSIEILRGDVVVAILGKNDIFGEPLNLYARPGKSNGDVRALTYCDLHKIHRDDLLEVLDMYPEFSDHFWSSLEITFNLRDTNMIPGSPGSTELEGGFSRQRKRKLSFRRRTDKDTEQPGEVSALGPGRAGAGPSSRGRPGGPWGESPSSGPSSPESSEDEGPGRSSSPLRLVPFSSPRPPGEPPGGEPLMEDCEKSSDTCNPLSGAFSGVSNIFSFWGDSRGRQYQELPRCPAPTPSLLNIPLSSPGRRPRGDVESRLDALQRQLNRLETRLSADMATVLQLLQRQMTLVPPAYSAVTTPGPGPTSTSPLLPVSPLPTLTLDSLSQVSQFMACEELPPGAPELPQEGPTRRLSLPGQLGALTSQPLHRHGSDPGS
Sequence of Nuclear receptor subfamily 1 group I member 2 (Homo sapiens) (O75469 whole entry, looked up): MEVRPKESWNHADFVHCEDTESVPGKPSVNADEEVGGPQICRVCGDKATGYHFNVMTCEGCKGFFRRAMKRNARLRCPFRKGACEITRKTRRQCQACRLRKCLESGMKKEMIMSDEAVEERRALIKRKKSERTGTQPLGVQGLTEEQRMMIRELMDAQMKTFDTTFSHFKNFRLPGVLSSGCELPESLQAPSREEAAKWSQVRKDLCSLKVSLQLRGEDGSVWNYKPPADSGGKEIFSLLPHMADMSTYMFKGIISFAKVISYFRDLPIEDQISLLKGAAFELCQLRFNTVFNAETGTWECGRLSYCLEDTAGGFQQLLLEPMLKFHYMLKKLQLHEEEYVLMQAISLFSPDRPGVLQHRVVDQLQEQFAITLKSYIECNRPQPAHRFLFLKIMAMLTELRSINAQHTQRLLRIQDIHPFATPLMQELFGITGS
Sequence of Cytochrome P450 2C9 (Homo sapiens) (P11712 whole entry, looked up): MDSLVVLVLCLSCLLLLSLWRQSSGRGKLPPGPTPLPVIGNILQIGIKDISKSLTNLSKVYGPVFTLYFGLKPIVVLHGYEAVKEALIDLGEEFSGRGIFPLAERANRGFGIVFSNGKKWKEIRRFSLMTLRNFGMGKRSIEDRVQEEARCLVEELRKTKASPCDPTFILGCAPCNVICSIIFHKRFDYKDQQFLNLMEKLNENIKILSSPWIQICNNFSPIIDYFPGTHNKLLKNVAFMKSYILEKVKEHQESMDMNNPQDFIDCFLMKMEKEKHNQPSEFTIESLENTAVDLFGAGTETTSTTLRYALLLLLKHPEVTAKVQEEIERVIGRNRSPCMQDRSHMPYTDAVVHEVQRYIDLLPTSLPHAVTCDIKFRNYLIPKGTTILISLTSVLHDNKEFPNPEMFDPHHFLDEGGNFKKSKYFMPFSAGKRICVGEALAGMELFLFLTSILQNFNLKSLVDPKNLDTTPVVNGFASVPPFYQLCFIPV
Sequence of Cytochrome P450 2C19 (Homo sapiens) (P33261 whole entry, looked up): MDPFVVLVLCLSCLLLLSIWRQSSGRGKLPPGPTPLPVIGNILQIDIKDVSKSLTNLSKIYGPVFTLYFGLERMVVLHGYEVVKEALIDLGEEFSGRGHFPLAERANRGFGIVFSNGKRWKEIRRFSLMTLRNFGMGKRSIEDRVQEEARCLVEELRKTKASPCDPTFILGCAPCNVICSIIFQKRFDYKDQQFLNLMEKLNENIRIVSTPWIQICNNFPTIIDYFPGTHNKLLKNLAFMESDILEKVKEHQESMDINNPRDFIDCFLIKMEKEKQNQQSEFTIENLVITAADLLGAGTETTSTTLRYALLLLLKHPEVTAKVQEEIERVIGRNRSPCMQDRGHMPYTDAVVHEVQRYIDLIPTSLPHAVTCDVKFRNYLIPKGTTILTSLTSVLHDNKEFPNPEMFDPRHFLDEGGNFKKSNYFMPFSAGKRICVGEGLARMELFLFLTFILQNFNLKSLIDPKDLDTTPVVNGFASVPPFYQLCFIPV
Sequence of Cytochrome P450 1A2 (Homo sapiens) (P05177 whole entry, looked up): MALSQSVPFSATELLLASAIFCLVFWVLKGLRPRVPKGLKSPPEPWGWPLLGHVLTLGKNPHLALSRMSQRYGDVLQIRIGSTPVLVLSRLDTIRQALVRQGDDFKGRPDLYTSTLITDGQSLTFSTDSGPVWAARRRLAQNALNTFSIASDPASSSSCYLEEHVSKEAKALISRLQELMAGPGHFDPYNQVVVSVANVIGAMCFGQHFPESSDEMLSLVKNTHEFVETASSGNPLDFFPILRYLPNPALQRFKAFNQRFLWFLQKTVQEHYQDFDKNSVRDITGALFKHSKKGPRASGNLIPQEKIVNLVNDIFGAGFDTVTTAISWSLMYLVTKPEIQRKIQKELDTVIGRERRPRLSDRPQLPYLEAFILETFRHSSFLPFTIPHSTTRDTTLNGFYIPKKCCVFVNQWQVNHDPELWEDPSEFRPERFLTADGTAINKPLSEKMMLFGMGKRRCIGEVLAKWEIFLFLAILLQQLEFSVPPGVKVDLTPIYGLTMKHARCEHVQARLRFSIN
Sequence of Cytochrome P450 2D6 (Homo sapiens) (P10635 whole entry, looked up): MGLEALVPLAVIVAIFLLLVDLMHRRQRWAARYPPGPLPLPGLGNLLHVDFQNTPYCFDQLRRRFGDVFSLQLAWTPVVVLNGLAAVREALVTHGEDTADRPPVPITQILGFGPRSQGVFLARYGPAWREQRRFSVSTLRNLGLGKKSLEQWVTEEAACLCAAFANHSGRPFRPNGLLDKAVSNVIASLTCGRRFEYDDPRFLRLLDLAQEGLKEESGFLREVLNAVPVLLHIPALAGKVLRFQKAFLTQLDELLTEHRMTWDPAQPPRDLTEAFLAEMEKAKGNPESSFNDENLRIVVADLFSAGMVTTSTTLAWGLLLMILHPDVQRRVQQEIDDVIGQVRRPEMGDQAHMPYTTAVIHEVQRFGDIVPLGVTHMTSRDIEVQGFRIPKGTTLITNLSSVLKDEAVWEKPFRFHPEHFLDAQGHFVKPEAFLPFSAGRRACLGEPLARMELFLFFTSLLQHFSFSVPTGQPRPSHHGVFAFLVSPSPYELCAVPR
Sequence of Cytochrome P450 3A4 (Homo sapiens) (P08684 whole entry, looked up): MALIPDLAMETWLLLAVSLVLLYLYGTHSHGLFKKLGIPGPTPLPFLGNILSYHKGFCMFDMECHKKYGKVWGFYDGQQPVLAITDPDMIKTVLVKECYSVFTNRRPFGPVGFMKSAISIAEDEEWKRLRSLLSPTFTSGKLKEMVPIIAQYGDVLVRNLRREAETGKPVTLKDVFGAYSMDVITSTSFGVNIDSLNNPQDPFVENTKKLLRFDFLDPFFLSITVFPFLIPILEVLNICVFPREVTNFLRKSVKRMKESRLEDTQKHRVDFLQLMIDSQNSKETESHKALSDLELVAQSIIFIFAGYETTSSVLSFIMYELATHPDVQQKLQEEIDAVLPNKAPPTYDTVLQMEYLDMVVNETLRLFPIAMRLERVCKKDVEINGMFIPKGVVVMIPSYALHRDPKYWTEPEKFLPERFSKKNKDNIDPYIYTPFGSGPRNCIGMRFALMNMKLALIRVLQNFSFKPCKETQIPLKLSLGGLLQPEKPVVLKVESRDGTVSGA

CCCCCCCCSCc1cc(C)c(O)c(CSCCCCCCCC)c1
active: [4] 5.03 µM | [5] 8.94 µM | [6] 25.2 µM
inactive: [1] | [2] | [3] | [7] | [8]

c1ccc(-c2nc3ccccc3[nH]2)cc1
active: [3] 9.69 µM | [4] 31.7 µM | [5] 35.6 µM | [6] 7.1 µM
inactive: [1] | [2] | [7]

O=C1OCc2ccccc21
inactive: [1] | [2] | [3] | [4] | [5] | [6] | [7] | [8]

CCOC(=O)[C@H](O)[C@@H](O)C(=O)OCC
inactive: [1] | [2] | [3] | [4] | [9] | [5] | [7] | [8]

O=C(c1ccccc1)c1ccc(Cl)cc1
inactive: [1] | [2] | [3] | [4] | [7] | [8]
active: [5] 15.9 µM | [6] 5.03 µM

CC(C=O)c1ccccc1 (stereo not drawn)
active: [9] 79.6 µM | [5] 35.6 µM
inactive: [1] | [2] | [3] | [4] | [7] | [8]

O=[N+]([O-])c1ccc(CO)cc1
inactive: [1] | [2] | [3] | [4] | [9] | [5] | [7] | [8]

Cc1c[nH]c(=O)[nH]c1=O
inactive: [1] | [2] | [3] | [4] | [9] | [5] | [7] | [8]

Cc1ccc(C=O)cc1
inactive: [1] | [2] | [3] | [4] | [5] | [6] | [7] | [8]

Brc1cc(Br)cc(Br)c1
inactive: [1] | [2] | [3] | [4] | [9] | [5] | [7] | [8]

O=C1c2ccccc2C(=O)c2c(Cl)cccc21
inactive: [1] | [2] | [7] | [8]
active: [3] 10.2 µM | [9] 18.8 µM | [6] 0.0473 µM

S=C1NC=NC2N=CNC12 (stereo not drawn)
active: [3] 21.7 µM | [9] 25.2 µM | [5] 39.9 µM | [6] 71 µM
inactive: [1] | [2] | [7] | [8]

Cc1cc(C)c(O)c(C(C)(C)C)c1
inactive: [1] | [2] | [3] | [4] | [7] | [8]
active: [6] 31.7 µM

C=COCCCC
inactive: [1] | [2] | [3] | [9] | [5] | [6] | [7] | [8]

CCc1cccc(CC)c1
inactive: [1] | [2] | [3] | [9] | [5] | [6] | [7] | [8]

CN(C[C@@H](CC[N+]12CCC(C3CCCCC3)(CC1)CC2)c1ccc(Cl)c(Cl)c1)C(=O)c1cc(C(F)(F)F)cc(C(F)(F)F)c1
active: [2] 68.6 µM | [9] 5.64 µM | [5] 39.9 µM | [6] 71 µM | [8] 2.24 µM
inactive: [1] | [3] | [7]

COc1cc(OC)nc(NC(=O)NS(=O)(=O)Nc2ccccc2C(=O)N(C)C)n1
active: [3] 43.3 µM | [9] 39.9 µM | [5] 31.7 µM | [6] 63.3 µM
inactive: [1] | [2] | [7]

CCCCCCCCc1ccc(Nc2ccc(CCCCCCCC)cc2)cc1
inactive: [1] | [2] | [3] | [4] | [7] | [8]

CCN(CC)c1ccc(N=Nc2ccccc2)cc1
inactive: [1] | [7]
active: [2] 27.3 µM | [3] 1.37 µM | [9] 20 µM | [5] 10 µM | [6] 11.2 µM

CCC1(C)C(=O)N(Cl)C(=O)N1Cl (stereo not drawn)
inactive: [1] | [2] | [3] | [9] | [5] | [6] | [7] | [8]

CCOc1nc(F)cc2nc(S(=O)(=O)Nc3c(Cl)cccc3C(=O)OC)nn12
active: [8] 35.6 µM
inactive: [1] | [2] | [3] | [4] | [6] | [7]

ClC(c1ccccc1)(c1ccccc1)c1ccccc1
inactive: [1] | [2] | [6] | [7] | [8]
active: [3] 9.69 µM | [9] 0.224 µM | [5] 1.59 µM

Cc1ccc(S(=O)(=O)C(I)I)cc1
active: [1] 12.2 µM | [2] 54.5 µM | [3] 19.3 µM | [9] 1.59 µM | [5] 1.12 µM | [6] 31.7 µM | [8] 39.9 µM

Cc1cccc(C)c1C
inactive: [1] | [2] | [3] | [9] | [5] | [7] | [8]

Cc1ccc(N=Nc2c(O)ccc3ccccc23)c(C)c1
active: [2] 8.41 µM | [3] 0.944 µM | [4] 17.4 µM | [6] 3.47 µM
inactive: [1] | [8]
